Test results as given in PubChem BioAssay (NCI).
About 83,000 compounds went through this panel and 20% of them were active in at least one assay; those are over-represented in the sample as a whole.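 48-hour exposure, single concentration, 96-well plates; percent growth endpoint where 0 means no net growth. Active: below 10.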 A number with no mark means an inactive call. The source made the active and inactive calls.

Test system: COLO 205 colon
Experiment: NCI-60 one-dose screen, 48 h (100 = growth as untreated, 0 = no growth, -100 = all killed)
Conditions: 10 µM unless noted

Structure (SMILES) | growth
CC(O)c1cc2ccccc2c(=O)o1 (centres undefined) | 112%
NC/C(=C/F)COc1ccc2nc(NCc3cccnc3)oc2c1 | 111%
Cc1ccc(NC(=O)N[C@@H](Cc2cc(F)cc(F)c2)C(=O)NC2C(=O)N3C[C@H](O)C[C@H]3C(=O)N3CCCC[C@H]3C(=O)N[C@@H](CO)C(=O)N3C[C@H](C)C[C@H]3C(=O)O[C@H]2C)c(F)c1 (some centres undefined) | -11.9% (active)
O=c1[nH]c2ccccc2cc1CSc1ccccc1Nc1nccc(-c2ccc(Cl)cc2)n1 | 125%
CCn1c(SCC(=O)Nc2cccc(C(=O)/C=C/c3ccc(Br)cc3)c2)nc2ccccc2c1=O | 112%
Fc1ccc(-c2cc3nc(C(Cl)Cl)nc(-c4ccc(F)cc4)n3n2)cc1 | -70.2% (active)
CCNC(=O)N1CCc2cc(OC)c(OCCc3ccc(OC)cc3)cc2C1c1ccc(OC)cc1C (centres undefined) | 27.6%
C#CCOC(=O)[C@@H]1CCCN1CC#C | 88%
CCNC(=O)N1CCc2cc(OC)c(OCCc3ccc(OC)cc3)cc2C1c1ccc(Cl)cc1C (centres undefined) | 13.9%
COc1cc2nc(Cl)nc(Nc3cccc(C4=Nc5c(N)nc(N)nc5NC(c5ccc(Br)cc5)C4)c3)c2cc1OC (centres undefined) | 66.3%
COc1ccc(C(=O)CSc2nc3c(c(Nc4ccc(S(N)(=O)=O)cc4)n2)CCCC3)cc1 | 108%
Nn1c(N/N=C/c2nc3ccccc3s2)n[nH]c1=S | 115%
Cc1ccc(NC(=O)CNc2cc(C(N)=O)cc(F)c2C)c(Cl)c1 | 112%
Cc1cccc2c3c(sc12)C(c1ccc(Cl)cc1)c1c(nc(CC(=O)Nc2ccccc2)[nH]c1=O)O3 (centres undefined) | 101%
C=C(C=O)[C@@H]1CC[C@]2(C)[C@H](C(=O)C=C3[C@H]4C[C@](C)(C(=O)OC)CC[C@]4(C)CC[C@]32C)[C@@]1(C)CCC#N | 86.4%
Nc1nc(-c2cccc([N+](=O)[O-])c2)c(N=Nc2ccccc2)s1 | 63.1%
CC(=O)C1=C(C)NC(NNC(N)=S)=NC1c1ccccc1 (centres undefined) | 106%
COc1cc(OC)c(S(N)(=O)=O)cc1C(C)=O | 119%
CCOC(=O)c1c(Nc2ccccc2)nn2c(-c3ccc(OC)cc3)ccnc12 | 99.9%
O=C(CCn1c[n+](CC(=O)c2ccc(-c3ccccc3)cc2)c2ccccc21)Nc1cccc2cccnc12 | 44.2%

Structure (SMILES) | growth
N#C/C(=C\c1ccc(-c2ccc(Cl)cc2Cl)o1)c1ccc(F)cc1 | 100%
O=S(=O)(Nc1ccc2c(c1)OCO2)c1ccc(-c2cnc(C3CC3)o2)cc1 | 35.3%
COc1ccc(/C=C/C(=O)c2cc(S(N)(=O)=O)c(OC)cc2OC)cc1 | 92.6%
CS(=O)(=O)c1ccc(-n2cc(/C=N/O)c(-c3ccccc3)n2)cc1 | 101%
COc1ccc2c(c1)c(-c1cc(N)n3nc(-c4cn(C)c5ccc(OC)cc45)cc3n1)cn2C | 123%
C#CC(=O)N(c1ccc(OC)cc1OC)C(C(=O)NCC(=O)OCC)c1cccs1 (centres undefined) | 35%
C=CCn1c(SCC(=O)Nc2ccc(C(=O)/C=C/c3cc(OC)c(OC)c(OC)c3)cc2)nnc1-c1c[nH]c2ccccc12 | 73.1%
CC(C)(C)CC(C)(C)n1nnnc1C(Nc1nccs1)c1cc2cccc3ccc4cccc1c4c32 (centres undefined) | 114%
Cc1ccc2c(c1)C(=O)/C(=C/c1cccc(F)c1)S2 | 112%
CC1(COc2ccc3ncc(C#Cc4cncc(C(=O)Nc5cccc(C(F)(F)F)c5)c4)n3n2)COC1 | 80.7%
O=C(Nc1nonc1-c1ccccc1)c1ccc(C(F)(F)F)cc1 | 119%
CN1CCN(Cc2ccc(NC(=O)c3cncc(C#Cc4cnc5ccc(N6CCN(C)CC6)nn45)c3)cc2C(F)(F)F)CC1 | 38.9%
COc1cccc2c1CN(C(=O)c1ccc(O)c(C(=O)N3Cc4ccc(OCCC[P+](c5ccccc5)(c5ccccc5)c5ccccc5)cc4C3)c1)C2 | 54%
CCCSc1nc(Nc2ccc(/C(C)=N\NC(N)=S)cc2)c(C#N)c(-c2ccccc2)n1 | 79.9%
C[C@H]1c2[nH]c3ccccc3c2C[C@H]2C(=O)N(CCCCCCC(=O)NO)CC(=O)N21 | 90.3%
CC1(C)CC[C@]2(C(=O)N3CCOCC3)CC[C@]3(C)C(=CC[C@@H]4[C@@]5(C)C/C(=C/c6ccccn6)C(=O)C(C)(C)[C@@H]5CC[C@]43C)[C@@H]2C1 | 74.2%
C=C(C)[C@@H]1CC[C@]2(COC)CC[C@]3(C)[C@H](CC[C@@H]4[C@@]5(C)CCCNC(C)(C)[C@@H]5CC[C@]43C)[C@@H]12 | -49.2% (active)
COc1cc(-c2nn(C(C)(C)C)cc2-c2ccnc(NCCCNS(=O)(=O)c3ccccc3)n2)ccc1Cl | 101%
Cc1cc(C)c(N2C(=O)CC(Nc3ccc(Cl)cc3Cl)C2=O)c(C)c1 (centres undefined) | 124%
